Experimental findings from PubChem BioAssay (Tox21) are described below.

“And” between values parts separate entries of the source, which are not always exact repeats. Identical values can stand only once. Records with an inconclusive call do not appear. A structure can be active in one record and inactive in another. The source made the active and inactive calls. Unless noted, calls come from the whole dose curve.

Test [1] can be described thus: Nuclear factor erythroid 2-related factor 2/antioxidant responsive element (Nrf2/ARE) small molecule agonists: qHTS cell viability counter screen in human keratinocytes (AID 1919968; active = well fitted curve in the direction sought with a large enough effect in the repeat runs; an effect the other way counts as inactive or inconclusive; note: nearly all actives have a fitted effect of over 55% in size; note: potency is the fitted concentration of half-maximal effect). A digest of the protocol: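 Measured as CellTiter-Fluor fluorescence, this readout tracks cytotoxicity in the same wells as the ARE-luciferase screen. HaCaT reporter cells (1,500/well) received compounds after a 5 h pre-incubation and were exposed for 23 h.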

Test [2] can be described thus: Nuclear factor erythroid 2-related factor 2/antioxidant responsive element (Nrf2/ARE) small molecule agonists: luciferase reporter gene qHTS assay in human keratinocytes (AID 1919969). Note: nearly all actives have a fitted effect of over 35% in size. Note: potency is the fitted concentration of half-maximal effect. For orientation: A reporter such as luciferase makes a cellular process visible.
Test [3] concerns the target KiSS-1 receptor (Homo sapiens) (UniProt Q969F8). The experiment in a line: Human kisspeptin (KISS1R) small molecule agonists, calcium flux assay in KISS1R-HEK293 cells (AID 1920064; active = well fitted curve in the direction sought with a large enough effect in the repeat runs; an effect the other way counts as inactive or inconclusive). In short, it runs like this: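 Measures KISS1R agonism through calcium-sensitive dye fluorescence in stably transfected HEK293 cells, read for 3 min after pin-tool compound delivery; 15-point titrations in triplicate.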
(In general: Calcium assays in cells follow changes in intracellular calcium, usually with a dye or a luminescent sensor.)

Test [4] in a line: G protein-coupled receptor (GPCR) small molecule agonists, calcium flux assay: HEK293 wild type cell line counter screen (AID 1920065). A digest of the protocol:
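Readout: fluorescence at 480 nm excitation/540 nm emission, sampled at 1 s intervals for 3 min. Cells had been cultured 18 h, then dye-loaded 1 h at 37 C before compound or ATP addition.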

Test [5] can be described thus: p53 small molecule agonists, cell-based qHTS assay with human liver microsomes (AID 1963577).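 Note: p53 response element beta-lactamase reporter cells with liver microsomes plus NADPH.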 A digest of the protocol: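 Steps: plate p53RE-bla cells, incubate 5 h at 37 C; add compound in DMSO; add microsomes (0.5 mg/mL final) and NADPH (0.5 mg/mL final); incubate 16 h at 37 C; add LiveBLAzer, 2 h RT; read fluorescence.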
(qHTS replaces the single test concentration by a dilution series.)

The nature of test [6]: p53 small molecule agonists, cell-based qHTS assay with rat liver microsomes (AID 1963578). In short, it runs like this: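 Metabolic activation is supplied by rat liver microsomes with NADPH (each 0.5 mg/mL final). p53RE-bla cells incubate with compound 16 h at 37 C; reporter activity is measured by LiveBLAzer fluorescence.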
A short description of test [7]: p53 small molecule agonists, cell-based qHTS assay with human liver microsomes: qHTS cell viability counter screen (AID 1963579). Note: nearly all actives have a fitted effect of over 45% in size. Note: potency is the fitted concentration of half-maximal effect. In short, it runs like this:
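After the 460/530 nm beta-lactamase read, CellTiter-Glo was added to the same wells and luminescence measured after 30 min at room temperature, giving viability of p53RE-bla cells treated 16 h with compounds plus microsomes and NADPH.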

The nature of test [8]: p53 small molecule agonists, cell-based qHTS assay with rat liver microsomes: qHTS cell viability counter screen (AID 1963580). Note: nearly all actives have a fitted effect of over 45% in size. Note: potency is the fitted concentration of half-maximal effect. A digest of the protocol: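 Intracellular ATP, by CellTiter-Glo luminescence, defines viability. HCT-116 p53RE-bla cells, 4,000 per well, were compound-treated in the presence of rat liver microsomes and NADPH for 16 h at 37 C.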
A short description of test [9]: p53 small molecule agonists, cell-based qHTS assay: qHTS cell viability counter screen (AID 1963581). Note: nearly all actives have a fitted effect of over 45% in size. Note: potency is the fitted concentration of half-maximal effect. In short, it runs like this: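 In the same plates used for the p53 bla reporter, HCT-116 cells given compounds for 16 h at 37 C received CellTiter-Glo; luminescence was recorded 30 min later at room temperature.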
Test [10] can be described thus: p53 small molecule agonists, cell-based qHTS assay (AID 1963582; active = well fitted activation curve with a large enough effect in the signal ratio in the repeat runs, not every such curve was filed as active; the % refers to the signal ratio). In short, it runs like this: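 Compounds are pin-transferred in DMSO onto p53RE-bla cells and incubated 16 h at 37 C. The B/G FRET beta-lactamase substrate is then applied for 2 h at RT and fluorescence recorded.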
Test [11] concerns the target 5-hydroxytryptamine receptor 2A (Homo sapiens) (UniProt P28223). The experiment in a line: 5-hydroxytryptamine receptor 2A (HTR2A) small molecule antagonists, cell-based qHTS assay (AID 1963586). Note: nearly all actives have a fitted effect of over 45% in size. A digest of the protocol: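 Antagonist-mode intracellular calcium assay: DOI (4 nM) added after 5 min compound pre-incubation at room temperature to dye-loaded HTR2A-CHO cells. Fluorescence followed for 3 min, sampled every second.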

Test [12] shares this target. Nature of the test: 5-hydroxytryptamine receptor 2A (HTR2A) small molecule agonists, cell-based qHTS assay (AID 1963587). Note: nearly all actives have a fitted effect of over 30% in size. Note: potency is the fitted concentration of half-maximal effect. In short, it runs like this: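 Kinetic calcium-flux fluorescence (2 min, 1 sec intervals) after compound addition in agonist mode. HTR2A-CHO cells were cultured 18 h, then dye-loaded 1 h at 37 C.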
The target of test [13] is Muscarinic acetylcholine receptor M1 (Homo sapiens) (UniProt P11229). The experiment in a line: Cholinergic receptor muscarinic 1 (CHRM1) small molecule antagonists, cell-based qHTS assay (AID 1963588). Note: nearly all actives have a fitted effect of over 40% in size. In short, it runs like this: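 CHRM1-CHO calcium-flux assay, antagonist mode. Cells were seeded 18 h, dye-loaded 1 h at 37 C and given compound for 5 min at RT, then acetylcholine was added at 50nM. FDSS fluorescence was read 3 min; 15 concentrations, three runs.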

Test [14] shares this target. The experiment in a line: Cholinergic receptor muscarinic 1 (CHRM1) small molecule agonists, cell-based qHTS assay (AID 1963589). Note: nearly all actives have a fitted effect of over 35% in size. Note: potency is the fitted concentration of half-maximal effect. In short, it runs like this:
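Each compound was tested at 15 concentrations across three independent runs on dye-loaded CHO cells stably expressing human CHRM1, reading intracellular calcium fluorescence kinetically at 1 sec intervals.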

Test [15] can be described thus: cAMP Responsive Elements (CRE) small molecule agonists, cell-based qHTS assay (AID 1963590). A digest of the protocol: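 Cell line: CRE-bla HEK 293T; medium DMEM/10% dialyzed FBS/0.1 mM NEAA/1 mM pyruvate/25 mM HEPES; 3 h compound exposure; beta-lactamase FRET readout after 2 h substrate loading at RT.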
Test [16] is described as follows: cAMP Responsive Elements (CRE) small molecule antagonists, cell-based qHTS assay (AID 1963591; active = well fitted inhibition curve with a large enough effect in the signal ratio in the repeat runs, not every such curve was filed as active; the % refers to the signal ratio). A digest of the protocol:
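Inhibition of NKH477-driven (0.25 uM final) CRE-beta-lactamase signal in HEK293T cells, 3 h compound exposure at 37 °C, detected by FRET substrate fluorescence.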

For test [17], the target named is Beta-2 adrenergic receptor (Homo sapiens) (UniProt P07550). Nature of the test: Adrenergic beta2 receptor (ADRB2) small molecule antagonists, cell-based qHTS assay (AID 1963592). Note: series mostly up to about 92 µM; nearly all actives have a fitted effect of over 50% in size. A digest of the protocol:
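Cells (CHO, stable ADRB2 overexpression) incubated 18-20hr at 37C; compounds added from DMSO; agonist mix (1nM isoproterenol, 100uM IBMX, 25uM Ro-20-1724) added; 0.5hr RT; d2-cAMP and anti-cAMP-cryptate added; 1hr RT; 665/615 nm read.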

Test [18] has as its target D(2) dopamine receptor (Homo sapiens) (UniProt P14416). Nature of the test: Dopamine D2 receptor (DRD2) small molecule agonists, cell-based qHTS assay (AID 1963594). Note: nearly all actives have a fitted effect of over 35% in size. A digest of the protocol:
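cAMP accumulation in DRD2-HEK293 cells measured by HTRF after 1 h detection; compounds added 10 min before NKH477 (200nM […]) forskolin-analogue stimulation, 30 min at room temperature, with Ro20-1724 present at 0.1 mM final.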

Test [19] has the same target. The experiment in a line: Dopamine D2 receptor (DRD2) small molecule antagonists, cell-based qHTS assay (AID 1963595; active = well fitted inhibition curve with a large enough effect in the signal ratio in the repeat runs, with a control signal flat; the % refers to the signal ratio). In short, it runs like this:
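HTRF cAMP read-out at 665 and 620 nm emission (340 nm excitation). Antagonist mode: compounds were tested against 12 nM quinpirole in DRD2-HEK293 cells, with 200 nM NKH477 raising cAMP and 0.1 mM Ro20-1724 blocking its breakdown.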

The target of test [20] is Beta-2 adrenergic receptor (Homo sapiens) (UniProt P07550). The experiment in a line: Adrenergic beta2 receptor (ADRB2) small molecule agonists, cell-based qHTS assay (AID 1963593).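 Note: CHO cells stably overexpressing human ADRB2.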 A digest of the protocol: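 CHO cells stably over-expressing ADRB2 were plated overnight at 37C, then dosed with compounds plus a stimulation mix containing 100uM IBMX and 25uM Ro-20-1724 for 0.5hr at room temperature. cAMP was measured by HTRF competition, 1hr.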
% is set by controls: 0 for no effect and ±100 for the full control effect.

Sequence of 5-hydroxytryptamine receptor 2A (Homo sapiens) (P28223 whole entry, looked up): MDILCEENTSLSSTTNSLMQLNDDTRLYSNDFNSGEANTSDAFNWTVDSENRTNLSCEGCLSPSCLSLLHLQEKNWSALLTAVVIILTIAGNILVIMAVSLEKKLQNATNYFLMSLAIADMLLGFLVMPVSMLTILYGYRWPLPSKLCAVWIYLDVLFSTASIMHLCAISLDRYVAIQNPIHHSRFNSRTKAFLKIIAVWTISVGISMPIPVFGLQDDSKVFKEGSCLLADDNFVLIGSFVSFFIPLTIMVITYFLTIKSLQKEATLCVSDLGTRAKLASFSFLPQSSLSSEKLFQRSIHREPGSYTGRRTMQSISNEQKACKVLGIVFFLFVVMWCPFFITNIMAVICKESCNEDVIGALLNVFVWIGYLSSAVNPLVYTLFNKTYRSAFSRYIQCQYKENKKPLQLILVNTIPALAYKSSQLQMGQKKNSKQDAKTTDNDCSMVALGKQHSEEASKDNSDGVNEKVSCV
Sequence of Beta-2 adrenergic receptor (Homo sapiens) (P07550 whole entry, looked up): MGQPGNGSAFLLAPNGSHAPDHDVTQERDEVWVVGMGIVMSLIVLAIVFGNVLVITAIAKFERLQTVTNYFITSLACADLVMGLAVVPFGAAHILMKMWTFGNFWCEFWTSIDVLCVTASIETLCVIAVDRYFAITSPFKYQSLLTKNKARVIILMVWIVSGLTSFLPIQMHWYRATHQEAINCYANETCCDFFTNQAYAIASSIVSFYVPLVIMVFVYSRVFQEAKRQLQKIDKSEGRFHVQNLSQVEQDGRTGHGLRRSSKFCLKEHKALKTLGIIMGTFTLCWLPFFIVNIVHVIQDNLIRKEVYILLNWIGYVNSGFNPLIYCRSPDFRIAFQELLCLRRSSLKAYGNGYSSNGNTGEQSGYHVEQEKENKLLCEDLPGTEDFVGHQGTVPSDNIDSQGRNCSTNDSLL
Sequence of KiSS-1 receptor (Homo sapiens) (Q969F8 whole entry, looked up): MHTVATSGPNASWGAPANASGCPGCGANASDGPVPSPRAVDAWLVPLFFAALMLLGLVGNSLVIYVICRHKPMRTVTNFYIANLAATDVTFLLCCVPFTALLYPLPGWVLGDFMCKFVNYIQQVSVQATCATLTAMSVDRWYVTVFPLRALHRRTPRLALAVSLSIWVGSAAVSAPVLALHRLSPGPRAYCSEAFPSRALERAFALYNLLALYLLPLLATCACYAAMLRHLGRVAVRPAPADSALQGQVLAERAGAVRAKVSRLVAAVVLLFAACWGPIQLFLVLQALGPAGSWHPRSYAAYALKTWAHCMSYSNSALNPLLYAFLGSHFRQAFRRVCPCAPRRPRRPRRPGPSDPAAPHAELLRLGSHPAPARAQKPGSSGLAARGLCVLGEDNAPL
Sequence of D(2) dopamine receptor (Homo sapiens) (P14416 whole entry, looked up): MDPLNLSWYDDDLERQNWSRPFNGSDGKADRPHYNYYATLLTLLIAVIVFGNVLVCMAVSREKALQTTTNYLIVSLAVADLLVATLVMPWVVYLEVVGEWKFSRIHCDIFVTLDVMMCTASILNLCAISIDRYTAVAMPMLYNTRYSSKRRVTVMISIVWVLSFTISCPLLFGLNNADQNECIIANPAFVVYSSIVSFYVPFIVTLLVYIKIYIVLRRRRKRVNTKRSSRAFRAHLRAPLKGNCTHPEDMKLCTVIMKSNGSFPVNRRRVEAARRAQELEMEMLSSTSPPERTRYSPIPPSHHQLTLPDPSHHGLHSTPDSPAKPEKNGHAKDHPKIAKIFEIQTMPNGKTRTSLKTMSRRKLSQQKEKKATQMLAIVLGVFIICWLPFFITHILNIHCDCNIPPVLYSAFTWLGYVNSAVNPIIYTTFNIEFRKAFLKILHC
Sequence of Muscarinic acetylcholine receptor M1 (Homo sapiens) (P11229 whole entry, looked up): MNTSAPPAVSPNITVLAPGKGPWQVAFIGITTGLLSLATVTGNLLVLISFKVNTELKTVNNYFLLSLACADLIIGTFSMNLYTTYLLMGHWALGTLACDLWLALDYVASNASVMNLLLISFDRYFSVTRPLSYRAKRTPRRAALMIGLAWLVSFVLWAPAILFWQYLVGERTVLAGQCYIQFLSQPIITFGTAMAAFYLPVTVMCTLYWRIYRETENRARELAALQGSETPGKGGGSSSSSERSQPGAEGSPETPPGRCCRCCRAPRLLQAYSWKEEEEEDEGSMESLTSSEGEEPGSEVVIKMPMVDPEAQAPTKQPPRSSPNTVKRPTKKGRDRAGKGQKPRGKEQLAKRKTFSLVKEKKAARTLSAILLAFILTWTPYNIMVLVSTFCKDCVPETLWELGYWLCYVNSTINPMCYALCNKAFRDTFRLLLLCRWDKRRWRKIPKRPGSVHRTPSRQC

Take `CCc1ccccc1C`: the Potency result in [1], in test [2], in [3], in [4], in test [5] and in test [6] was “inactive” throughout. Also, the Potency result in test [7], in test [8], in test [9], in test [10], in test [11] and in test [12] was “inactive” throughout. Moreover, the Potency entry in [13], in test [14], in test [15], in test [16], in [17] and in [18] was “inactive” each time. In addition, in test [19], the Potency entry is “inactive”.

With `C/C(=N\NC(=O)Nc1cc(F)cc(F)c1)c1ncccc1C(=O)O`, the Potency result in test [1], in test [2], in test [3], in test [4], in test [5] and in test [6] was “inactive” throughout. Further, the Potency result in test [7], in [8], in [9], in test [10], in test [12] and in [13] was “inactive” each time. Besides, the Potency entry in test [14], in test [15], in [16], in test [17], in [20] and in test [18] was “inactive” in each case. Further, the Potency result in [19] is “inactive”.

As for `C=C(Cl)CCl`, the Potency entry in test [1], in test [2], in test [3], in test [4], in test [5] and in [6] was “inactive” each time. The Potency result in [7], in test [8], in test [9], in test [10], in [11] and in test [12] was “inactive” each time. Besides, the Potency result in [13], in [14], in [15], in test [16], in test [17] and in test [18] was “inactive” throughout. In addition, the Potency result in test [19] is “inactive”.

For the compound `O=C/C(Cl)=C(/Cl)C(=O)O`, the Potency entry in [1], in [11], in test [12], in test [13], in test [14] and in test [15] was “inactive” throughout. The Potency entry in test [17], in test [20], in test [18] and in test [19] was “inactive” each time. Besides, the Potency in test [2] was 68.5 µM (active) and 68.6 µM (active).

On to `C1CN2CCN1CC2`, for which the Potency result in test [1], in test [2], in test [3], in test [4], in test [7] and in [8] was “inactive” throughout. In addition, the Potency entry in [9], in test [11], in [13], in [15], in [16] and in test [17] was “inactive” throughout. Further, the Potency entry in [20], in test [18] and in [19] was “inactive” each time. Besides, the Potency result in [12] was “inactive and 54.9 µM (active)”; in test [14] it was “inactive and 54.9 µM (active)”.

Turning to `OC[C@@H](O)[C@H]1O[C@@H]2O[C@H](C(Cl)(Cl)Cl)O[C@@H]2[C@H]1O`, the Potency entry in test [1], in [2], in test [3], in test [4], in test [7] and in test [8] was “inactive” in each case. In addition, the Potency result in test [9], in [12], in test [13], in [14], in [15] and in test [16] was “inactive” in each case. Besides, the Potency result in [17], in [18] and in [19] was “inactive” each time.

As for `Brc1c(Br)c(Br)c(Br)c(Br)c1Br`, the activity change, negative = cytotoxicity in test [1] was 1.17% [at 8.39 µM] (inactive); in [7], -1.65% [at 5.99 µM] (inactive); in [8] it was 2.93% [at 5.99 µM] (inactive); in test [9], -11.2% [at 5.99 µM] (inactive). Also, the activity, positive = activation in test [2] was 1.37% [at 8.39 µM] (inactive). For the same compound, the activation in [4] is 0.0498% [at 5.23 µM] (inactive); in test [5], 1.36% [at 5.99 µM] (inactive); in test [6], -3.05% [at 5.99 µM] (inactive); in test [10] it was 2.53% [at 5.99 µM] (inactive); in [12], -1.65% [at 7.02 µM] (inactive); in test [14], -0.148% [at 6.97 µM] (inactive). Also, the activation in test [15] is -0.136% [at 8.39 µM] (inactive); in test [18], -0.47% [at 8.39 µM] (inactive). Further, the results for the activity, negative = inhibition in [11] and in test [13] were -11.3% [at 5.62 µM] (inactive) and 23.8% [at 5.58 µM] (inactive), respectively. In addition, the results for the activity change, negative = inhibition in test [16] and in test [17] were -5.46% [at 8.39 µM] (inactive) and -9.58% [at 8.39 µM] (inactive), respectively.

With `CCCCCCCCCCCCCCn1cc[n+](C)c1`, the Potency in [1] was 13.7 µM (active) and 27 µM (active) and inactive; in test [7] it was 40.9 µM (active) and 40.3 µM (active) and inactive; in test [8], 16.3 µM (active) and 32.1 µM (active) and inactive; in test [9], 28.9 µM (active) and inactive; in test [12], 21.9 µM (active) and 30.6 µM (active) and inactive. In addition, the Potency result in test [2], in test [3], in [5], in test [6], in test [10] and in [11] was “inactive” each time. For the same compound, the Potency entry in test [14], in test [15], in test [16], in [17], in [20] and in test [18] was “inactive” in each case. For the same compound, the Potency result in test [19] is “inactive”.
